# Experimental data taken from PubChem BioAssay (NCATS).
# Inconclusive results are not listed. Where a call stands in place of a potency, no number is given. Values without a mark were called inactive. The source made the active and inactive calls. The call rests on the fitted dose curve; in most records, active means well fitted inhibition curve with a large enough effect; inconclusive means small, poorly fitted or top-dose-only effect; inactive means no such curve, though single readings can be large or run the other way. Where a SMILES comes first, the peptide text is derived from it. [ ]: non-standard residue; d: D form. 2Abz = Nc1ccccc1C(=O)O
# Experiments:
# [1] = test system: Zika virus NS2B-NS3 protease (unlinked complex); test: Primary screen GU Rhodamine qHTS for Zika virus inhibitors: Unlinked NS2B-NS3 protease assay (AID 1347159); further: nearly all actives have a fitted effect of over 60% in size
# How it was run: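 A qHTS format was used, with compound concentrations ranging up to 114 microM. Each compound was preincubated with 25 nM NS2B-NS3 protease, and the substrate was then added at 1.5 microM. Curves were fitted with a 4-parameter Hill model.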
# [2] = test system: Zika virus NS2B-NS3 protease (linked construct); test: Primary screen NINDS Rhodamine qHTS for Zika virus inhibitors (AID 1347160); further: nearly all actives have a fitted effect of over 55% in size
# How it was run: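 Kinetic fluorescence (Ex 480 nm, Em 540 nm) over 15 min with 1.5 microM Rhodamine110 peptide and 25 nM linked protease.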
# Potency means the concentration at half of the fitted maximal effect.
smiles,measurement,setting,value
CNC(=O)[C@H]1O[C@@H](n2cnc3c(NCc4ccc(N)c(I)c4)ncnc32)[C@H](O)[C@@H]1O,"activity change, negative = inhibition",[1],10.8% [at 19.1 µM]
same,outcome,[2],inactive [at 10.7 µM]
COc1ccc(C2=CC(=O)OC2Cc2ccc(O)cc2)c(O)c1 (stereo not drawn),Potency,[1],inactive
same,Potency,[2],inactive
CNC(=O)c1ccc2cc([C@@]3(O)CCn4cncc43)ccc2c1,Potency,[1],inactive
same,Potency,[2],inactive
OCC1OC(Oc2cc(O)c3c(c2)OC(c2ccc(O)cc2)C(O)C3)C(O)C1O (stereo not drawn),Potency,[1],inactive
same,Potency,[2],inactive
COc1cc(C(C)=O)ccc1O[C@@H]1O[C@H](CO[C@@H]2O[C@@H](C)[C@H](O)[C@@H](O)[C@H]2O)[C@@H](O)[C@H](O)[C@H]1O,Potency,[1],inactive
same,Potency,[2],inactive
CC1(C)CC2C(O)C3=C(CC(C)(O)C2C1)C(=O)OC3O (stereo not drawn),Potency,[1],inactive
same,Potency,[2],inactive
CN1CC[C@@H](NC(=O)Nc2ccc(C#N)cc2)C[C@@H]1c1nc2ccccc2[nH]1,Potency,[1],inactive
same,Potency,[2],inactive
CC(C)[C@@H](C)/C=C/[C@@H](C)[C@H]1CC[C@H]2C3=CC=C4C[C@@H](O)CC[C@]4(C)[C@H]3CC[C@]12C,Potency,[1],inactive
same,Potency,[2],inactive
CCOc1ccc(C(Nc2ccccn2)c2ccc3ccc(C)nc3c2O)cc1C (stereo not drawn),Potency,[1],inactive
same,Potency,[2],inactive
COC(=O)[C@H](CC1C=NC=N1)NCC12CC3CC(CC(C3)C1)C2 (stereo partly drawn),Potency,[1],inactive
same,Potency,[2],inactive
CC1OC(O[C@H]2[C@@H](O)C[C@@]3(C)C([C@H](O)C[C@]4(C)C3CC=C3C5CC(C)(C)CC[C@]5(C(=O)OC5OC(CO)C(O)C(O)C5OC5OCC(OC6OCC(OC7OCC(O)C(O)C7O)C(O)C6O)C(OC6OCC(O)(CO)C6O)C5O)CC[C@]34C)[C@]2(C)CO)C(O)C(O)C1O (stereo partly drawn),"activity change, negative = inhibition",[1],27.1% [at 19.1 µM]
same,"activity change, negative = inhibition",[2],-1.39% [at 10.7 µM]
c1ccc(C(OC2CCN(CCCc3nn[nH]n3)CC2)c2ccccc2)cc1,Potency,[1],inactive
same,Potency,[2],inactive
Cc1coc2c1CC1OC1(C)CCC1OC1(C)C2 (stereo not drawn),Potency,[1],inactive
same,Potency,[2],inactive
COC(=O)C1(Cc2ccc(O)cc2)OC(=O)C(OC)=C1c1ccc(O)cc1 (stereo not drawn),Potency,[1],inactive
same,Potency,[2],inactive
COc1c(C)c(C(=O)c2ccc(N)c(C(=O)O)c2)n2ccccc12,Potency,[1],inactive
same,Potency,[2],inactive
CC1=C2[C@@H]([C@H](C)CC[C@H]2/C=C(\C)C(=O)O)[C@H](O)C1,Potency,[1],inactive
same,Potency,[2],inactive
CC(=O)O[C@@H]1[C@H](O[C@@H]2O[C@H](CO)[C@@H](O)[C@H](O)[C@H]2O)[C@@H](O[C@@H]2O[C@@H](C)[C@H](O)[C@@H](O[C@@H]3O[C@H](CO)[C@@H](O)[C@H](O)[C@H]3O)[C@H]2O)[C@H](OC(=O)C23CCC4(C)C(=CCC5C6(C)CC(O)C(O[C@@H]7O[C@H](C(=O)O)[C@@H](O)[C@H](O)[C@H]7O)C(C)(C(=O)O)C6CCC54C)C2CC(C)(C)CC3O)O[C@@H]1C (stereo partly drawn),"activity change, negative = inhibition",[1],7.44% [at 19.1 µM]
same,"activity change, negative = inhibition",[2],3.1% [at 10.7 µM]
COc1cc(C(=O)OC[C@H]2O[C@H](O[C@@]3(CO)O[C@@H](CO)[C@H](O)[C@H]3O)[C@H](O)[C@@H](O)[C@@H]2O)ccc1O,Potency,[1],inactive
same,Potency,[2],inactive
COC1C2=C(COC2=O)C2(C)CCCC(C)(CO)C2C1OC(=O)c1ccccc1 (stereo not drawn),Potency,[1],inactive
same,Potency,[2],inactive
CNC(=O)c1ccc(Nc2ncc(C(F)(F)F)c(NCc3nccnc3N(C)S(C)(=O)=O)n2)cc1,Potency,[1],inactive
same,Potency,[2],inactive
Cc1nnc(C(C)C)n1C1CC2CCC(C1)N2CC[C@H](NC(=O)C1CCC(F)(F)CC1)c1ccccc1 (stereo partly drawn),Potency,[1],inactive
same,Potency,[2],inactive
COC(=O)[C@@H]1C2CC3c4[nH]c5ccccc5c4CCN3CC2CC[C@@H]1O (stereo partly drawn),Potency,[1],inactive
same,Potency,[2],inactive
C=C1CC2C3(C)C(OC(C)=O)CC(=O)OC(C)(C)C3C(O)C(OC(C)=O)C2(C)C2C(=O)OC(C)C(=O)C12C (stereo not drawn),Potency,[1],inactive
same,Potency,[2],inactive
C=C1C[C@]23C[C@H]1CC[C@H]2[C@]1(C)CCC[C@@]2(CO)C(=O)O[C@H]([C@H]21)[C@@H]3O,Potency,[1],inactive
same,Potency,[2],inactive
C[C@@]12C[C@]3(O)O[C@H](O1)[C@]1(COC(=O)c4ccccc4)[C@H]3C[C@@]12O[C@@H]1O[C@H](COC(=O)c2ccccc2)[C@@H](O)[C@H](O)[C@H]1O,Potency,[1],inactive
same,Potency,[2],inactive
CC(C)(O)C1CCC2(C)C3C(O)C4C(C13)C42CO (stereo not drawn),Potency,[1],inactive
same,Potency,[2],inactive
C[C@@H]1C/C=C/C=C\C=C\C=C\[C@H](O[C@@H]2O[C@H](C)[C@@H](O)[C@H](N)[C@@H]2O)C[C@@H]2O[C@](O)(C[C@@H](O)C[C@H]3O[C@@H]3/C=C/C(=O)O1)C[C@H](O)[C@H]2C(=O)O,Potency,[1],inactive
same,Potency,[2],inactive
CC(=O)O[C@@H]1C[C@@]23C[C@@]24CC[C@H](OC2OC[C@@H](O)[C@H](O)[C@H]2O)C(C)(C)[C@@H]4CC[C@H]3[C@]2(C)CC3OC4(C[C@@H](C)C3[C@@]12C)OCC1(C)OC14 (stereo partly drawn),Potency,[1],inactive
same,Potency,[2],inactive
C[C@@H]1C(=O)O[C@H]2CC34[C@H]5C[C@@H](C(C)(C)C)C36[C@@H](OC(=O)[C@@H]6O)O[C@@]4(C(=O)O5)[C@]21O (stereo partly drawn),Potency,[1],inactive
same,Potency,[2],inactive
COc1ccc(/C=C/C(=O)O[C@@H]2[C@@H](O)[C@H](C)O[C@@H](OC3C4C=COC(O[C@@H]5O[C@H](CO)[C@@H](O)[C@H](O)[C@H]5O)C4C4(CO)OC34)[C@@H]2O)cc1OC (stereo partly drawn),Potency,[1],inactive
same,Potency,[2],inactive
COc1c(C(CC(C)C)OC(C)=O)ccc(Oc2c(O)cc(C)cc2/C=C/C(C)=O)c1C(=O)O (stereo not drawn),Potency,[1],7.08 µM (active)
same,Potency,[2],11.2 µM (active)
C[C@@H](O)[C@H](N)C(=O)N1CCC[C@H]1C(=O)N1CCC[C@H]1C(=O)N[C@H](C(N)=O)[C@@H](C)O (H-TPPT-NH2),"activity change, negative = inhibition",[1],-7.3% [at 19.1 µM]
same,"activity change, negative = inhibition",[2],20.4% [at 10.7 µM]
CC(=O)N(O)CCCCCN1C(=O)CCC1=O,Potency,[1],inactive
same,Potency,[2],inactive
CC1OC(OC2C(C)OC(OC3C(OC(=O)/C=C/c4ccc(O)cc4)C(CO)OC(OC4(COC(=O)/C=C/c5ccc(O)cc5)OC(CO)C(O)C4O)C3OC3OCC(O)(CO)C3O)C(O)C2O)C(O)C(O)C1O (stereo not drawn),Potency,[1],inactive
same,Potency,[2],inactive
NC(Cc1c[nH]c2ccccc12)C(=O)NC(CCC(=O)O)C(=O)O (stereo not drawn),Potency,[1],inactive
same,Potency,[2],inactive
Nc1nc(CC(=O)Nc2ccc(CCNCC(O)c3ccccc3)cc2)cs1 (stereo not drawn),Potency,[1],inactive
same,Potency,[2],inactive
CC1CCC(=O)CC(O)C(O)CC(=O)O1 (stereo not drawn),Potency,[1],inactive
same,Potency,[2],inactive
CCC[C@@H]1C[C@@H](C(=O)N[C@@H]([C@H]2O[C@H](SC)[C@H](OP(=O)(O)O)[C@@H](O)[C@H]2O)[C@H](C)Cl)N(C)C1,Potency,[1],inactive
same,Potency,[2],inactive
N[C@H]1C[C@H]1c1ccc(-c2cccc(O)c2)cc1,Potency,[1],inactive
same,Potency,[2],inactive
CC1(C(=O)O)CCCC2(C)C1CCC13CC(CCC21)C1(CO)OC31 (stereo not drawn),Potency,[1],inactive
same,Potency,[2],inactive
C[C@@H]1O[C@@H](O[C@@H]2[C@@H](O)[C@H](O[C@@H]3[C@@H](O)[C@@H](O)[C@H](O[C@H]4[C@H](OC(=O)[C@]56CCC(C)(C)C[C@H]5C5=CCC7[C@@]8(C)C[C@H](O)[C@H](O[C@@H]9O[C@H](C(=O)O)[C@@H](O)[C@H](O)[C@H]9O)[C@@](C)(CO)C8[C@H](O)C[C@@]7(C)[C@]5(C)CC6)OC[C@H](O)[C@@H]4O)O[C@H]3C)OC[C@H]2O)[C@H](O)[C@H](O)[C@H]1O (stereo partly drawn),"activity change, negative = inhibition",[1],20.7% [at 19.1 µM]
same,outcome,[2],inactive [at 10.7 µM]
N#CCc1ccc(O)cc1O[C@@H]1O[C@H](CO)[C@@H](O)[C@H](O)[C@H]1O,Potency,[1],inactive
same,Potency,[2],inactive
CC1NC(=O)CNC(=O)C(C(C)C)NC(=O)C2CCCN2C(=O)C(C(C)C)NC(=O)C(Cc2c[nH]c3ccccc23)NC1=O (stereo not drawn) (cyclo(GAWVPV); configuration not given here),Potency,[1],inactive
same,Potency,[2],inactive
CCC(C)C1NC(=O)C2CCCN2C(=O)C(C(C)C)NC(=O)c2ccccc2NC(=O)C(Cc2ccc(O)cc2)NC(=O)C(C)NC(=O)C(C(C)O)NC1=O (stereo not drawn) (cyclo([2Abz]VPITAY); configuration not given here),Potency,[1],inactive
same,Potency,[2],inactive
C(#Cc1cccc(CN2CCOCC2)c1)CCN1CCCCC1,Potency,[1],inactive
same,Potency,[2],inactive
CC(NCc1ccc(OCc2cccc(F)c2)cc1)C(N)=O (stereo not drawn),Potency,[1],inactive
same,Potency,[2],inactive
Cn1c(=O)c2nc(/C=C/c3cccc(Cl)c3)n(C)c2n(C)c1=O,Potency,[1],inactive
same,Potency,[2],inactive
COC(=O)C[C@@H]1C(C(=O)O)=CO[C@@H](O[C@@H]2O[C@H](CO)[C@@H](O)[C@H](O)[C@H]2O)/C1=C\COC(=O)/C=C\c1ccccc1,Potency,[1],inactive
same,Potency,[2],inactive
C=CCc1ccc(O[C@@H]2O[C@H](CO[C@@H]3O[C@H](CO)[C@@H](O)[C@H](O)[C@H]3O)[C@@H](O)[C@H](O)[C@H]2O)c(O)c1,Potency,[1],inactive
same,Potency,[2],inactive
Cc1c(-c2ccnn2C)cc(C(=O)NCc2ccc(S(C)(=O)=O)cn2)c(=O)n1-c1cccc(C(F)(F)F)c1,Potency,[1],inactive
same,Potency,[2],inactive
CCn1c2ccccc2c2cc(CNC)ccc21,Potency,[1],inactive
same,Potency,[2],inactive
COC1=Cc2c(nc3n(c2=O)C(C)C(=O)NC3(O)C(C)C)OC=C1 (stereo not drawn),Potency,[1],inactive
same,Potency,[2],inactive
Cn1ccnc1CCOC(c1cc2nccc(C(=O)O)c2[nH]1)c1ccccc1Cl (stereo not drawn),Potency,[1],inactive
same,Potency,[2],inactive
CN1C(=O)c2ccccc2-n2c(nc3ccccc3c2=O)[C@@]12O[C@H]2c1ccccc1,Potency,[1],inactive
same,Potency,[2],inactive
